Results published in PubChem BioAssay AID1159580 (chemical genetic matrix, 2015).
Screen size: about 5,500 compounds; about 2,000 (36%) were called active. Not shown: some 18% with an inconclusive outcome. Cut-off read from the data, not from the text of the source: active = normalized growth mostly below about 0.91 (no sharp cut-off); inconclusive = no clear call, values can overlap the other calls; inactive = mostly above about 0.92. The list shows a part of the results.

Assay: chemical genetic growth profiling, strain panel (AID 1159580);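 note: tested at 20 µM; growth read once vehicle control cultures reached saturation at 30 °C; 1 = growth at the plate median or of vehicle wells; lower values mean less growth of the strain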
Settings: growth OD

Measured: normalized growth

COc1ccccc1N=C(N)SCc1ccccc1
inactive: S. cerevisiae deletion strains, locus YAL013W, strain DEP1, stronger effect = lower value 1.01 | S. cerevisiae deletion strains, locus YBR229C, strain ROT2, stronger effect = lower value 1.01 | S. cerevisiae deletion strains, locus YCL061C, strain MRC1, stronger effect = lower value 1.01 | S. cerevisiae deletion strains, locus YDL101C, strain DUN1, stronger effect = lower value 1 | S. cerevisiae deletion strains, locus YDR150W, strain NUM1, stronger effect = lower value 0.923 | S. cerevisiae deletion strains, locus YEL061C, strain CIN8, stronger effect = lower value 1 | S. cerevisiae deletion strains, locus YGR078C, strain PAC10, stronger effect = lower value 1.01 | S. cerevisiae deletion strains, locus YHR030C, strain SLT2, stronger effect = lower value 1.03 | S. cerevisiae deletion strains, locus YHR087W, strain rtc3, stronger effect = lower value 1.01 | S. cerevisiae deletion strains, locus YJL187C, strain SWE1, stronger effect = lower value 1.01 | S. cerevisiae deletion strains, locus YJR043C, strain POL32, stronger effect = lower value 1.01 | S. cerevisiae deletion strains, locus YJR075W, strain HOC1, stronger effect = lower value 1.01 | S. cerevisiae deletion strains, locus YKL190W, strain CNB1, stronger effect = lower value 1.01 | S. cerevisiae deletion strains, locus YLR039C, strain RIC1, stronger effect = lower value 1.02 | S. cerevisiae deletion strains, locus YLR058C, strain SHM2 (second series), stronger effect = lower value 1.01 | S. cerevisiae deletion strains, locus YLR085C, strain ARP6, stronger effect = lower value 1.03 | S. cerevisiae deletion strains, locus YLR262C, strain YPT6, stronger effect = lower value 0.999 | S. cerevisiae deletion strains, locus YML094W, strain GIM5, stronger effect = lower value 0.988 | S. cerevisiae deletion strains, locus YMR219W, strain ESC1, stronger effect = lower value 1.01 | S. cerevisiae deletion strains, locus YMR263W, strain SAP30, stronger effect = lower value 1.01 | S. cerevisiae deletion strains, locus YMR307W, strain GAS1, stronger effect = lower value 1.06 | S. cerevisiae deletion strains, locus YNL128W, strain TEP1, stronger effect = lower value 1.01 | S. cerevisiae deletion strains, locus YNL153C, strain GIM3, stronger effect = lower value 1 | S. cerevisiae deletion strains, locus YNL298W, strain CLA4 (second series), stronger effect = lower value 0.998 | S. cerevisiae deletion strains, locus YNL322C, strain KRE1, stronger effect = lower value 1.01 | S. cerevisiae deletion strains, locus YNR030W, strain Alg12, stronger effect = lower value 1.02 | S. cerevisiae deletion strains, locus YPL055C, strain LGE1, stronger effect = lower value 0.928 | S. cerevisiae deletion strains, locus YPL241C, strain CIN2, stronger effect = lower value 0.994 | S. cerevisiae deletion strains, locus YPR135W, strain CTF4, stronger effect = lower value 0.962 | S. cerevisiae strains, strain wild type, stronger effect = lower value 1.01
